# Data from the supplement of paper PMC3334620.
# In all, about 33,000 sequences were measured (“E-score (-0.5 to 0.5)”: median about -0.021, highest 2% from about 0.32 on). What follows is part of a selection rich in the highest values, with near analogues and random picks from the rest.
# Biological target: T1, Zap1 (UniProt P47043)
# T1 sequence: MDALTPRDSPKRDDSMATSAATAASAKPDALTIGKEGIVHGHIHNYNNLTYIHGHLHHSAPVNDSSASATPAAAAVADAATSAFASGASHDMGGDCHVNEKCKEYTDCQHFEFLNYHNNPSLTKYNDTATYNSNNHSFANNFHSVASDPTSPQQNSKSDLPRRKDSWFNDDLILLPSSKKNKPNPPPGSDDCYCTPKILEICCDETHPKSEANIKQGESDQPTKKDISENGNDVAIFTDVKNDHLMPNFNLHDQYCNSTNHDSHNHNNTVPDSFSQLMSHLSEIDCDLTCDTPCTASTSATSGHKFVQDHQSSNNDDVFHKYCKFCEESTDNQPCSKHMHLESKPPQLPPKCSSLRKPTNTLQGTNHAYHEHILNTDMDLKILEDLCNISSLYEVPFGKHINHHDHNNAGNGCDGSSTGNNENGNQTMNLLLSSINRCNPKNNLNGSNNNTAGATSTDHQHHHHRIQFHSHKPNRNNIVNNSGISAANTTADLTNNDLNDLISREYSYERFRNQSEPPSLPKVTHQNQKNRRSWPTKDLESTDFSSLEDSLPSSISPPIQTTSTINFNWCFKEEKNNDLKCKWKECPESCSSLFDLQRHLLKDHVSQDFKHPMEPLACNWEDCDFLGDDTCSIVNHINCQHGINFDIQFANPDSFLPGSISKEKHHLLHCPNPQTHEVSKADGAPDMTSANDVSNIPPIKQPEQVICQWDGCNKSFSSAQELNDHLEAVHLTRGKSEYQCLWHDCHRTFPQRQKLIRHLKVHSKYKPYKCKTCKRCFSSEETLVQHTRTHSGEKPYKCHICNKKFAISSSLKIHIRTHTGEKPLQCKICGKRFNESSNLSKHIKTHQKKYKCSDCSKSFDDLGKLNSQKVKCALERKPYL
# Assay: PBM E-score (8-mer binding enrichment) (E-score (-0.5 to 0.5)); higher = stronger / more preferred TF binding
# Settings: protein concentration: 200 nM; construct: GST-full length
# Description: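 Universal 'all 10-mer' protein binding microarrays (Agilent AMADID 015681) probed with GST-tagged S. cerevisiae TFs (full-length or DBD) made by in vitro transcription/translation (PURExpress), about 100-200 nM. Bound TF was detected with fluorescent anti-GST. Each ungapped 8-mer (which stands for itself and its reverse complement) is scored by the PBM enrichment score (E-score), a modified Wilcoxon-Mann-Whitney statistic from -0.5 to +0.5, computed with the Universal PBM Analysis Suite. Scale: above 0.35 generally sequence-specific binding.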
row,Sequence,PBM E-score
1,GGTAGCAA,0.0702
2,GTTTGGAA,0.116
3,CCGTGACC,0.376
4,AGTGGTTC,0.129
5,TCCTTGAA,0.158
6,ACAGGTTA,0.398
7,GTTGCCGA,-0.0812
8,ACCGTAAC,0.331
9,AAGGTATG,0.226
10,ACCATTTG,0.221
11,GGTTATCA,0.445
12,ACGTCTGC,-0.272
13,CGGTTAAC,0.232
14,AGGGGTAA,0.272
15,AACCTAGT,0.161
16,AGAACCCT,0.321
17,ATACAATG,0.0742
18,ACAAGGGT,0.387
19,AGCCTAAG,-0.216
20,ATCGAACG,-0.183
21,CTATAATC,-0.017
22,AGACCCTC,0.092
23,ACGTTATC,-0.101
24,AGAGGTTG,0.218
25,CCTAGAGG,0.366

row,Sequence,PBM E-score
1,AGCGAATC,-0.083
2,GGGGGGAA,-0.411
3,ACCCTTCA,0.341
4,AGGGGTTC,0.173
5,CTCGTAAC,0.327
6,AACCGGGT,0.319
7,ACGGGTCA,0.223
8,ATACAGAA,0.0186
9,GATTCTTA,0.177
10,CCCTACGC,-0.17
11,GCTGGTCA,0.0223
12,GTGGTTGA,0.0163
13,CGGTAACG,0.0507
14,CCGCCCCC,-0.343
15,CAACTGGC,-0.0185
16,AACCGCGC,0.24
17,AGGGTGGG,0.334
18,GTTATAAA,0.279
19,AGAGGTCA,0.41
20,CAGGCTAG,-0.141
21,GGCAACCA,0.116
22,GTGCGCCA,-0.175
23,ACCAATCG,0.0293
24,AGGAACCC,0.104
25,GGTGACCA,0.283

row,Sequence,PBM E-score
1,AAACCCTG,0.337
2,AAGGTACG,0.0328
3,AAAACATA,0.0671
4,ACCACCGA,0.172
5,AATAACCG,0.421
6,AACCTTCG,0.305
7,ACGGTATG,-0.0688
8,ATGACCGA,0.0244
9,CATGGGAG,0.0124
10,ACGGTAAG,0.016
11,CCCCCGGG,0.167
12,CGAGTAAG,0.119
13,CCCCCATA,-0.0168
14,TGCGCACA,-0.037
15,AGTAACCC,0.443
16,TAGGGTCA,0.408
17,ACCGCGAA,0.359
18,GCCATCCA,-0.197
19,CCCCTAAA,0.0485
20,AGTGCAAC,0.0909
21,GACTGTAC,-0.147
22,AATGACCC,0.3
23,ACCGATAC,0.0986
24,ACACAATC,0.00143
25,CTGAAGTA,0.0214

row,Sequence,PBM E-score
1,GTCCTTTA,0.132
2,ATGGGTCA,0.359
3,AGACCCTA,0.298
4,AACCCTAT,0.441
5,ACCCACCA,0.177
6,CCTCGAGC,0.0178
7,AGATCGCT,-0.204
8,CGAATTCG,-0.233
9,GTGGTAAC,0.36
10,CGTTAAAC,0.21
11,CGTGGTTA,0.348
12,GTGACCAA,0.305
13,CGGGTAAG,-0.078
14,TAAGGTAA,0.271
15,CGTCTCAC,-0.107
16,CGCCCAGC,-0.209
17,CTTGCGAA,0.139
18,AGGGTTGA,0.271
19,GTAGCACA,0.017
20,AATTCTAC,0.104
21,ACGGGTAC,0.231
22,ATGTTAAA,0.0569
23,GATAGCTA,-0.298
24,GAGCGTGC,-0.173
25,GCAGGTAA,0.173

row,Sequence,PBM E-score
1,AAAACCGA,0.0886
2,TACCCCTA,0.366
3,GAAGGTGC,0.0253
4,AAGGTAAC,0.432
5,CGACTGGA,-0.193
6,AACCCAAC,0.282
7,GAGCTGAC,0.122
8,AGTTATAA,0.193
9,CACCATTA,0.037
10,CCTCTCAC,-0.0256
11,CTAGTTCA,-0.00273
12,ACCATAAT,0.255
13,CAGGTTTC,0.198
14,CTGGAGGA,-0.216
15,AGCCTGTG,-0.29
16,CATGCTGG,-0.0654
17,GGGGCTTA,-0.25
18,ACAGCGAC,-0.152
19,CGTGGCCA,0.0519
20,GCCAGACA,0.0344
21,ACTACCCC,0.215
22,AAAAGGTT,0.444
23,AGTTAAGA,0.00562
24,AACTAATA,0.314
25,GACCTCTA,0.318

row,Sequence,PBM E-score
1,ACGTTGAG,-0.0801
2,GAAGGTTA,0.437
3,AATAACGT,0.0381
4,ACCCTAAA,0.416
5,GGGACCCA,0.198
6,ACCTTTTC,0.254
7,GCCCCTTA,-0.0926
8,TGGGTCAA,0.0925
9,GGGGTAAC,0.37
10,GCGGGGTA,0.293
11,AACCTGTG,0.207
12,ACGGGTTG,0.158
13,AGGCCCAA,-0.0071
14,AACCCCCG,-0.149
15,TATTAGAA,0.159
16,AACCTCGG,0.302
17,AACTACCC,0.391
18,GAGTGCAA,0.0286
19,ACCCTACC,0.364
20,AGAGCGTG,-0.169
21,AGGGGTTG,0.337
22,ATAACCTG,0.412
23,ATATAACC,0.456
24,CTGACCCA,-0.11
25,AAACCGGA,0.00487

row,Sequence,PBM E-score
1,ATTCGACC,0.0544
2,GGGTCATA,0.432
3,ATGTCGCG,0.0309
4,CTTTAACC,0.405
5,CGAATCGA,0.00445
6,CCAGGTTC,-0.159
7,ACAGGGTC,0.315
8,GGCTAGCC,-0.248
9,CGGGTCCC,-0.116
10,TAAGACTA,-0.0191
11,GTAATCAA,0.146
12,ACTAACCC,0.271
13,ATATGGGG,-0.0334
14,AAACAGGT,0.135
15,CGGTCATC,0.131
16,GCAGGGGA,-0.177
17,ACCCTTCC,0.281
18,ATCCAGTC,-0.137
19,ATGGTTAG,0.316
20,AGTAAGAT,-0.0474
21,AGAGGGTC,0.213
22,GAAATCGA,-0.0672
